The text below walks through data of PubChem BioAssay (NCATS).

Records with an inconclusive call do not appear. Active and inactive are the calls of the source. The call rests on the fitted dose curve; in most records, active means well fitted cell-killing curve with a large enough effect; inconclusive means small, poorly fitted or top-dose-only effect; inactive means flat fitted curve, though single readings scatter.
Potency means the concentration at half of the fitted maximal effect.

This assay is described as follows: qHTS of pediatric cancer cell lines to identify multiple opportunities for drug repurposing: Primary screen for U-2 OS cells (AID 1347096). Further: nearly all actives have a fitted effect of over 50% in size.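 On activity change, negative = cytotoxic: plate controls were DMSO wells for no effect and bortezomib positive control wells for full effect.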 The conditions noted are these: U-2 OS viability, CellTiter-Glo luminescence, 48 h; series mostly up to 46 µM; activity change, negative = cytotoxic: at the top concentration. An excerpt: Drug repurposing or repositioning has been offered as a strategy for drug development in oncology programs. This approach has special potential for childhood cancers and other rare or orphan diseases, where the expected return on new drug development has been a disincentive to pharmaceuticals.
In this project we exploit the poly-pharmacology of drugs to discover new indications via phenotypic screening of a panel of 19 well-characterized cell lines derived from solid tumors seen in children and adolescents. The goal is to identify approved drugs with previously unrecognized anticancer properties that has the potential to reveal new mechanisms and biological processes involved in carcinogenesis or drug resistance. We employed a titration-based paradigm (quantitative high-throughput screening or qHTS), where all compounds were tested at multiple concentrations for their effect on cell viability. Concentration-response curves (CRCs) were derived directly from the primary screen, and both potency and efficacy values were used to identify compounds with robust bioactivity profiles. We screened the NIH Chemical Genomics Center (NCGC) Pharmaceutical Collection (NPC) and Mechanism Interrogation Plate (MIPE) small molecule collections of approved and investigational compounds against these cell lines; and measured metabolically active cells after 48 hours of compound treatment as a proxy for cell viability.
Assay Submitter: Nathalia J. Martinez, National Center for Advancing Translational Sciences, National Institutes of Health, Rockville, MD, USA; email: natalia.martinez@nih.gov
[1] Shen, M et al. Quantitative high-throughput phenotypic screening of pediatric cancer cell lines identifies multiple opportunities for drug repurposing. Oncotarget 2017 Dec 19;9(4):4758-4772. PMID 29435139.
The cells were obtained from University of North Carolina (UNC), Pediatric Preclinical Testing Program (PPT), and Coriell Institute (CI).
qHTS cell viability assay:
Cells were assayed in growth media at a density of 500-1,000 cells/well. Five microliters of cells were dispensed into 1,536-well, white, solid-bottom, TC-treated plates (Greiner Bio One) using a multidrop dispenser and incubated at 37 degrees C, 5% CO2, under a humidified atmosphere for 5 hours. Twenty-three nanoliters of compounds and controls (neutral control DMSO or positive control bortezomib at final concentration of 2.3 µM) were subsequently transferred by Kalypsys pintool. For primary screens, the MIPE collection was tested at 11-point dilutions (final concentrations range from 0.78 nM to 46 µM) and the NPC collection at 8-point dilutions (final concentrations range from 0.59 nM to 46 µM). Compounds tested in follow-up screens were assayed at 11-point dilutions. Cells were incubated for 48 hours, followed by addition of 3 µL of CellTiter-Glo (Promega). After a 15 min incubation at room temperature, samples were analyzed for luminescence intensity using a ViewLux High-throughput CCD imager equipped with clear filters.
A general note: qHTS replaces the single test concentration by a dilution series.
For `O=C(O)CN(CCOCCOCCN(CC(=O)O)CC(=O)O)CC(=O)O`, the activity change, negative = cytotoxic is 10.9% [at 0.597 µM] (inactive).
As for `CCOC(=O)C1=C(C)NC(C)=C(C(=O)OC)C1c1cccc(Cl)c1Cl` (stereo not given), the “activity change, negative = cytotoxic” value was -2.28% (inactive).
As for `N[C@@H](COP(=O)(O)O)C(=O)O`, the “activity change, negative = cytotoxic” value was 3.84% [at 16.1 µM] (inactive).
In the case of `c1ccc2c(c1)CCCC2C1=NCCN1` (stereo not given), the “activity change, negative = cytotoxic” value is 13.2% (inactive).
Same read-out and setting: with `NCCCNCCSP(=O)(O)O` the figure was 2.93% [at 9.22 µM] (inactive).
Regarding `COc1ccc(CCN(C)CCCC(C#N)(c2cc(OC)c(OC)c(OC)c2)C(C)C)cc1OC` (stereo not given), the “activity change, negative = cytotoxic” value is -6.56% (inactive).
Take `COc1cc(C(=O)OCCCN2CCCN(CCCOC(=O)c3cc(OC)c(OC)c(OC)c3)CC2)cc(OC)c1OC`: the “activity change, negative = cytotoxic” value was -16.6% (inactive).
With `CCCN(CCC)CCc1cccc2c1CC(=O)N2`, the “activity change, negative = cytotoxic” value was 12.7% (inactive).
For `C[C@]12CCC(=O)C=C1CC[C@@H]1[C@@H]2CC[C@@]2(C)[C@H]1CC[C@]2(O)C(=O)CO`, the “activity change, negative = cytotoxic” value was 1.75% (inactive).
For `CO[C@@]1(NC(=O)CSCC#N)C(=O)N2C(C(=O)O)=C(CSc3nnnn3C)CS[C@@H]21`, the “activity change, negative = cytotoxic” value was 3.75% (inactive).
As for `COc1cc2c(cc1OC)-c1cc(=Nc3c(C)cc(C)cc3C)n(C)c(=O)n1CC2`, the “activity change, negative = cytotoxic” value is -19.7% (inactive).
For the compound `CCCCNc1ccc(C(=O)OCCN(C)C)cc1`, the “activity change, negative = cytotoxic” value was 10.9% (inactive).
Take `C=CCc1ccccc1OCC(O)CNC(C)C` (stereo not given): the “activity change, negative = cytotoxic” value was -2.22% (inactive).
Consider `CCc1c(C)[nH]c2c1C(=O)C(CN1CCOCC1)CC2` (stereo not given), for which the “activity change, negative = cytotoxic” value is 5.9% (inactive).
As to `CCN1CCc2nc(N)oc2CC1`, the “activity change, negative = cytotoxic” value was 10.6% (inactive).
Consider `COc1ccc([C@@H]2Sc3ccccc3N(CCN(C)C)C(=O)[C@@H]2OC(C)=O)cc1`, for which the “activity change, negative = cytotoxic” value is 1.68% (inactive).
On the same count and under the same terms, with `CC(C(=O)O)c1ccc(CC2CCCC2=O)cc1` (stereo not given) the figure was 7.27% (inactive).
Still for that read-out and setting: the result for `CN1CCN(CC(=O)N2c3ccccc3C(=O)Nc3cccnc32)CC1` reads 4.1% [at 4.84 µM] (inactive); that for `NC(=O)c1cn(Cc2c(F)cccc2F)nn1`, -0.804% (inactive).
Regarding `CC(=O)OC(C)C[N+](C)(C)C` (stereo not given), the “activity change, negative = cytotoxic” value was -1.11% (inactive).
For `CNCCC(Oc1ccccc1OC)c1ccccc1` (stereo not given), the “activity change, negative = cytotoxic” value was 2.3% (inactive).
Take `CCn1nc(C(=O)O)c(=O)c2cc3c(cc21)OCO3`: the “activity change, negative = cytotoxic” value is -0.0867% (inactive).
For `OC(CCN1CCCCC1)(c1ccccc1)C1CCCCC1` (stereo not given), the “activity change, negative = cytotoxic” value is 0.212% (inactive).
Turning to `Cc1ccc(Cl)c(Nc2ccccc2C(=O)O)c1Cl`, the “activity change, negative = cytotoxic” value was 10.1% (inactive).
`COCCc1ccc(OCC(O)CNC(C)C)cc1` (stereo not given): the “activity change, negative = cytotoxic” value is 1.34% (inactive).
With `CCCCOCCOCCOCc1cc2c(cc1CCC)OCO2`, the Potency entry was “inactive”.
Turning to `COCCCC/C(=N\OCCN)c1ccc(C(F)(F)F)cc1`, the “activity change, negative = cytotoxic” value was -19.3% (inactive).
Turning to `C[C@@H](O)[C@H]1C(=O)N2C(C(=O)O)=C(SCCN=CN)C[C@H]12`, the “activity change, negative = cytotoxic” value was 0.457% (inactive).
As for `Cc1nc2sccn2c(=O)c1CCN1CCC(=C(c2ccc(F)cc2)c2ccc(F)cc2)CC1`, the “activity change, negative = cytotoxic” value was -2.25% (inactive).
As to `C[n+]1cc2c3c(ccc2c2ccc4cc5c(cc4c21)OCO5)OCO3`, the Potency was 2910 nM (active).
On to `CCCCNc1c(C(=O)OCC)c(C)nc2c1cnn2CC`, for which the “activity change, negative = cytotoxic” value is -19.8% (inactive).
For `CC(=O)Oc1cc(C(C)C)c(OCCN(C)C)cc1C`, the “activity change, negative = cytotoxic” value was 9.62% (inactive).
Turning to `NC(N)=NC(=O)Cc1c(Cl)cccc1Cl`, the “activity change, negative = cytotoxic” value was -6.96% (inactive).
Regarding `CCCN(CCC)C(=O)C(CCC(=O)O)NC(=O)c1ccccc1` (stereo not given), the “activity change, negative = cytotoxic” value was -3.28% (inactive).
On the same count and under the same terms, with `Cc1nc2c([nH]1)c(=O)n(C)c(=O)n2Cc1ccco1` the figure was -0.358% (inactive).
Turning to `CN1CCN(C2=Nc3ccccc3Oc3ccc(Cl)cc32)CC1`, the “activity change, negative = cytotoxic” value was -16.3% (inactive).
Consider `COCCOC(=O)C1=C(C)NC(C)=C(C(=O)OC(C)C)C1c1cccc([N+](=O)[O-])c1` (stereo not given), for which the “activity change, negative = cytotoxic” value was -1.78% (inactive).
Consider `O=C(O)CN(CCN(CC(=O)O)CC(=O)O)CCN(CC(=O)O)CC(=O)O`, for which the “activity change, negative = cytotoxic” value is 10.8% [at 16.1 µM] (inactive).
On the same count and under the same terms, the result for `NS(=O)(=O)c1cc2c(cc1Cl)NC(C1CC3C=CC1C3)NS2(=O)=O` (stereo not given) reads 7.31% (inactive); that for `CC(C)NNC(=O)c1ccncc1`, 1.23% (inactive).
